From PubChem BioAssay
FLuc counter: firefly luciferase modulation, counter-screen for miR-21 project | Potency, µM (titrated, usually from 57.5 µM), without a hit: at the top dose activity change, negative = inhibition, hits mostly inhibitors | P08659 | hit rate 6.9% among 360,000 | purified FLuc, Km substrates, luminescence inhibition;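 also: plate controls were vehicle for no effect and reference inhibitor for full effect; nearly all actives have a fitted effect of over 55% in size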
Target sequence (P08659 whole entry, looked up): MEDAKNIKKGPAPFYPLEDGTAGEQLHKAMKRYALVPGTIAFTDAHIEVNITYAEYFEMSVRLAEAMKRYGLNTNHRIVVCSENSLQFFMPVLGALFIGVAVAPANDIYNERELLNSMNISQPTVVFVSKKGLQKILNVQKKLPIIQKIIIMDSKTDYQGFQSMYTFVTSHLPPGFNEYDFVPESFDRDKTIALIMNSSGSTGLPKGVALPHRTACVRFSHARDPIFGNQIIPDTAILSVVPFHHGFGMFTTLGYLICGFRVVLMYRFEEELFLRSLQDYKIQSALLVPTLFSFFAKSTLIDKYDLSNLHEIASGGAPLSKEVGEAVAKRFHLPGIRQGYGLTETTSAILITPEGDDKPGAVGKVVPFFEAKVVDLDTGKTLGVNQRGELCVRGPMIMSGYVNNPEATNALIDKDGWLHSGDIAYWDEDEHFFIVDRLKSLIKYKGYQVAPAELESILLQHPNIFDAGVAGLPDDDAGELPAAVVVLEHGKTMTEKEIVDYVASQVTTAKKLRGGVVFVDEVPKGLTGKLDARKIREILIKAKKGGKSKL
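Purified P. pyralis luciferase, 10 nM final, with Km-level 10 uM D-luciferin and 10 uM ATP in 50 mM Tris acetate pH 7.5, 10 mM Mg acetate, 0.01% Tween-20, 0.05% BSA; 6-point qHTS titration about 60 µM downward; luminescence read.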
SMN2 splice enh: SMN2 splice variant enhancement; HEK293 SMN2-luciferase splicing reporter, luminescence, 30-36 h; Potency, µM (highest dose often 46.1 µM), for the others: at the highest dose activity change, positive = activation, actives largely listed as activators; hit rate 2.8% among 210,000; also: % of control where 0% means no effect; nearly all actives have a fitted effect of over 55% in size
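HEK293 cells carry an SMN2 […]–luciferase reporter in which exon 7 inclusion puts luciferase in frame. Cells were plated 10-12 h before compound addition, then incubated 30-36 h at 37C. ONE-Glo luminescence was read; sodium butyrate at 4.5 mM final served as control.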
Rab9 promoter act: Rab9 promoter activation. hit rate 2.8% among 320,000. Potency, µM (doses to about 9.22 µM), inactives show top-dose activation, negative = inhibition, usual class: activators. Huh7 Rab9 promoter-luciferase reporter, luminescence, 24 h; also: % of control where 0% means no effect; nearly all actives have a fitted effect of over 60% in size
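Using Huh7 cells stably transfected with Rab9 promoter–luciferase, compounds were incubated 24 h at 37 °C, 5% CO2; luciferase luminescence was read 10 min after reagent addition.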
NPC1 prom act: NPC1 promoter activation | hit rate 2.4% among 320,000 | Potency, µM (doses to about 9.22 µM), inactives show at the top dose activation, usual class: activators | Huh7 NPC1 promoter luciferase reporter, 24 h; also: % of control where 0% means no effect; nearly all actives have a fitted effect of over 60% in size
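Compounds in DMSO were transferred onto Huh7 NPC1-luciferase reporter cells pre-incubated 2 h; after 24 h at 37 °C, Amplite reagent was dispensed and luminescence recorded 10 min later.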
KinaseGlo FLuc: Kinase-Glo luciferase inhibition (counter-screen); Q27757; Kinase-Glo luciferase, ATP luminescence, 8 min; hit rate 0.28% among 200,000; Potency, µM (top dose mostly 38.3 µM), for the others: at the highest dose activity change, negative = inhibition, usual class: inhibitors; also: % is scaled to controls: 0 for no effect and ±100 for the full control effect; nearly all actives have a fitted effect of over 60% in size
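Compound is pinned into ATP-containing buffer (10 uM ATP, imidazole pH 7.2, 7 mM MgCl2). Kinase-Glo luciferase reagent is then added. Light output is recorded following an 8-min room-temperature incubation.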
* hit, by the source's call; [ ] = dose if it differs, or a comment. A selection: hits, their analogues and other compounds. The true share with any hit is near 7.3%. Calls follow the shape of the dose curve; as a rule, active = well fitted curve in the direction sought with a large enough effect; inconclusive = small, poorly fitted or top-dose-only effect, or another doubt; inactive = no such curve, though single readings can be large; an effect the other way counts as inactive or inconclusive. Potency is read from the fitted curve at half-maximal effect.

Results for COc1cc(/C=C(/C(=O)c2cccs2)c2nc3ccccc3[nH]2)ccc1O ?
FLuc counter: 6.7µM*; SMN2 splice enh: -27%; Rab9 promoter act: 13%; NPC1 prom act: 1%; KinaseGlo FLuc: inconclusive

How did Oc1c(C(c2ccc(Cl)cc2)N2CCCC2)sc2nc(-c3ccco3)nn12 (stereo unspecified) do in these assays?
FLuc counter: -19%

How did CS(=O)(=O)N1CCC(N2CCN(Cc3ccccc3)C(=O)C2=O)CC1 do in these assays?
FLuc counter: -2%

How did Cc1ccc(-c2nnn(CC(=O)O)n2)cc1 do in these assays?
FLuc counter: -10%; SMN2 splice enh: -15%; Rab9 promoter act: -11%; NPC1 prom act: -3%; KinaseGlo FLuc: 3%

What do the screens show for `CCOC(=O)c1c(C)[nH]c(CCC(=O)NC(C)c2ccccc2)c1C` (stereo unspecified)?
FLuc counter: -2%

What do the screens show for `O=C(COC(=O)c1cc(=O)[nH]c2ccccc12)c1ccccc1`?
FLuc counter: 2.7µM*; SMN2 splice enh: 5%; Rab9 promoter act: 0%; NPC1 prom act: 0%; KinaseGlo FLuc: -4%

How did O=S(=O)(Nc1cccc(F)c1)c1ccc2[nH]c3c(c2c1)CCCCC3 do in these assays?
FLuc counter: -15%

Results for O=C(NCC(c1ccco1)S(=O)(=O)c1cccs1)c1ccc(C(F)(F)F)cc1 (stereo unspecified) ?
FLuc counter: 3%

What do the screens show for `Clc1ccc(OCc2nc(-c3ccncc3)no2)c(Br)c1`?
FLuc counter: 2.1µM*; SMN2 splice enh: 3.2µM*; Rab9 promoter act: 0.71µM*; NPC1 prom act: 1.3µM*; KinaseGlo FLuc: 5%

What do the screens show for `NC(=O)N/N=C/c1ccccc1OC(=O)c1ccccc1Br`?
FLuc counter: 27µM*; SMN2 splice enh: -23%; Rab9 promoter act: -2%; NPC1 prom act: -5%; KinaseGlo FLuc: 1%

How did Cc1cccc(C(=O)NCC(c2ccc3c(c2)OCO3)N2CCN(c3ccccc3F)CC2)c1 (stereo unspecified) do in these assays?
FLuc counter: -14%

What do the screens show for `O=C(CSc1nnnn1C1CCCCC1)Nc1cccc(NC(=O)c2ccco2)c1`?
FLuc counter: 17µM*; SMN2 splice enh: -1%; Rab9 promoter act: -9%; NPC1 prom act: -1%; KinaseGlo FLuc: 0%

How did CCCCNC(=O)c1cc(-c2ccc(OC)c(OC)c2)on1 do in these assays?
FLuc counter: -11%; SMN2 splice enh: -2%; Rab9 promoter act: 16%; NPC1 prom act: 14%; KinaseGlo FLuc: 1%

How did Cc1cc(=O)[nH]c(N/N=C/c2c(C)nn(-c3ccc(F)cc3)c2Cl)n1 do in these assays?
FLuc counter: -1%; SMN2 splice enh: -31%; Rab9 promoter act: -2%; NPC1 prom act: -9%; KinaseGlo FLuc: -2%

What do the screens show for `N/C(=N\OC(=O)c1ccccc1Br)c1cccc([N+](=O)[O-])c1`?
FLuc counter: 2.4µM*; Rab9 promoter act: 1.3µM*; NPC1 prom act: 2.2µM*

Results for CC(C)c1ccc(NC(=O)c2cc(S(=O)(=O)N(C)C3CCCCC3)ccc2F)cc1 ?
FLuc counter: 2%

What do the screens show for `CC1CCN(C(=O)CCCC(=O)N2CCC(C)CC2)CC1`?
FLuc counter: 9.5µM*; Rab9 promoter act: 18%; NPC1 prom act: inconclusive

What do the screens show for `O=C(N/N=C/c1ccccc1)c1ccco1`?
FLuc counter: 13µM*; Rab9 promoter act: 3.2µM*; NPC1 prom act: inconclusive

Results for Cn1c(=O)c2c(-c3ccccc3)n(-c3cccc(C#N)c3)cc2n(C)c1=O ?
FLuc counter: -7%; SMN2 splice enh: 2%

What do the screens show for `CCNC(=O)COC(=O)c1ccc(-c2nc3ccccc3s2)s1`?
FLuc counter: 1.3µM*; SMN2 splice enh: 13µM*; Rab9 promoter act: inconclusive; NPC1 prom act: 17%; KinaseGlo FLuc: inconclusive

How did CCCn1cnc2cc(NCc3ccccc3OCC)ccc21 do in these assays?
FLuc counter: -19%; SMN2 splice enh: -9%

What do the screens show for `O=C1/C(=C\c2ccccc2)SC(=S)N1CCC(=O)N1CCCCC1CCO` (stereo unspecified)?
FLuc counter: 17µM*; Rab9 promoter act: 0%; NPC1 prom act: -8%

What do the screens show for `CC(=O)c1ccc(N=Nc2ccc(C)cc2)cc1`?
FLuc counter: 0.95µM*; SMN2 splice enh: 1.3µM*; Rab9 promoter act: 0.32µM*; NPC1 prom act: 0.32µM*; KinaseGlo FLuc: -9%

What do the screens show for `CCc1ccc(NC(=O)Nc2ccsc2C(=O)OC)cc1`?
FLuc counter: 0.34µM*; Rab9 promoter act: inconclusive; NPC1 prom act: 17%

How did CC(C)(C)c1ccc(C(=O)Nc2ccc(CC(=O)O)cc2)o1 do in these assays?
FLuc counter: 4.3µM*; SMN2 splice enh: -28%; Rab9 promoter act: -19%; NPC1 prom act: -15%; KinaseGlo FLuc: -3%

What do the screens show for `COc1cccc(NC(=O)/C=C/c2ccccc2[N+](=O)[O-])c1`?
FLuc counter: 5.4µM*; SMN2 splice enh: 3.2µM*; Rab9 promoter act: 4µM*; NPC1 prom act: inconclusive; KinaseGlo FLuc: -27%

How did Cc1ccc(C(=O)N2CCN(c3ccccc3)CC2)cc1NC(=O)c1nsc2ccccc12 do in these assays?
FLuc counter: -4%

Results for COc1ccc(OC)c(NC(=O)c2cc3sccc3n2C)c1 ?
FLuc counter: 12µM*; SMN2 splice enh: -1%; Rab9 promoter act: 20%; NPC1 prom act: 19%; KinaseGlo FLuc: -2%

How did O=C(Oc1ccc(C(=S)N2CCOCC2)cc1)c1ccccc1F do in these assays?
FLuc counter: inconclusive; Rab9 promoter act: 6%; NPC1 prom act: -3%

Results for O=C1CC(c2ccc(Cl)cc2)Sc2nc(-c3ccc(F)cc3)nn21 (stereo unspecified) ?
FLuc counter: inconclusive; SMN2 splice enh: 5%

How did CCCCc1nn2c(=O)cc(COC(=O)COc3ccc(C)cc3)nc2s1 do in these assays?
FLuc counter: -3%

What do the screens show for `O=C(NCc1ccccn1)Nc1ccc(Cl)cc1Cl`?
FLuc counter: inconclusive; Rab9 promoter act: inconclusive; NPC1 prom act: 3.2µM*

How did COc1cc2nc(NCc3ccccc3Cl)n3nc(-c4cccnc4)nc3c2cc1OC do in these assays?
FLuc counter: -3%; SMN2 splice enh: -1%
